Data: the supplement of paper PMC10849652
Targets with a hit are over-represented here; the source holds about 8,800 in all. About 0.5% of all pairs of compound and target were hits.

Assays:
Assay in all cases: log2 fold change, soluble protein after heating vs DMSO (PISA); higher = thermal stabilisation; K562 lysate, 10 uM; active = over 0.2 and 3.5 SD of the protein, either way, in both replicates (recomputed)
erlotinib = compound: C#Cc1cccc(Nc2ncnc3cc(OCCOC)c(OCCOC)cc23)c1 [erlotinib]
Procedure, shortened: (§1)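 Following dounce homogenisation of K562 pellets in PBS pH 7.4 with 1 mM MgCl2, crude extract at 1 mg/mL protein was incubated for 30 min with 10 μM compound. Aliquots were then heated for 3 min over 48°C-58°C and pooled, NP-40 was added to 0.5% at 4°C, and soluble protein was recovered as the supernatant at 21,000xg for 90 min. Channel-sum-equalised TMTpro 16plex LC-MS/MS quantified this protein. Each value, from duplicates, is a log-two fold change in thermal stability relative to solvent controls.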

[1] = compound: C/C(=N\NC(=O)C1=CC(=CC=C1)S(=O)(=O)N2CCOCC2)/C3=C(C=CC(=C3)Cl)O
Procedure, shortened: as §1

[2] = compound: C1=CC(=CC=C1C2=NC3=C(N2)C=C(C=C3)C(=O)N)OC4=CC=C(C=C4)Cl
Procedure, shortened: as §1

[3] = compound: C1=CC2=C(C=CC(=C2)/C=C\3/C(=O)NC(=NCC4=CC=CS4)S3)N=C1
Procedure, shortened: as §1

[4] = compound: C1=CC2=NC=CN=C2C=C1/C=C/3\C(=O)NC(=O)S3
Procedure, shortened: as §1

[5] = compound: C1=CC=C(C=C1)C2=NC(=C(N2)C3=CC=NC=C3)C4=CC(=C(C=C4)Cl)O
Procedure, shortened: as §1

[6] = compound: C1=CC=C2C(=C1)C3=NNC4=CC=CC(=C43)C2=O
Procedure, shortened: as §1

[7] = compound: C1CCN(C1)C(=O)NC2=CC=CC(=C2)NC3=NC=C(C(=N3)NCCC4=CN=CN4)Br
Procedure, shortened: as §1

[8] = compound: C1CN(CCC1(CC2=CC=C(C=C2)Cl)N)C3=NC=NC4=C3C=CN4
Procedure, shortened: as §1

IRAK-1-4 Inhibitor I = compound: C1COCCN1CCN2C3=CC=CC=C3N=C2NC(=O)C4=CC(=CC=C4)[N+](=O)[O-] [IRAK-1-4 Inhibitor I]
Procedure, shortened: as §1

ibrutinib = compound: C=CC(=O)N1CCC[C@@H](n2nc(-c3ccc(Oc4ccccc4)cc3)c3c(N)ncnc32)C1 [ibrutinib]
Procedure, shortened: as §1

[9] = compound: CC(=O)c1cnc2ccc(-c3cc(Cl)c(O)c(Cl)c3)nc2c1N[C@H]1CC[C@H](CN(C)C)CC1
Procedure, shortened: as §1

ralimetinib = compound: CC(C)(C)Cn1c(N)nc2ccc(-c3[nH]c(C(C)(C)C)nc3-c3ccc(F)cc3)nc21 [ralimetinib]
Procedure, shortened: as §1

[10] = compound: CC(C)(O)CC(=O)NCCn1ccc2ncnc(Nc3ccc(Oc4cccc(C(F)(F)F)c4)c(Cl)c3)c21
Procedure, shortened: as §1

[11] = compound: CC(C)C1=C2N=C(C=C(N2N=C1)NCC3=CC=CC=C3)NCCCCCCN
Procedure, shortened: as §1

[12] = compound: CC1=C(C(CC(=O)N1)C2=CC=C(C=C2)C(F)(F)F)C(=O)NC3=C(C=C4C(=C3)C=NN4)F
Procedure, shortened: as §1

[13] = compound: CC1=C(C2=C(C=C1)C(=O)C3=CC=CC=C3N2CCCN)C
Procedure, shortened: as §1

[14] = compound: CC1=C(C=C(C=C1)NC(=O)C2=CC(=CC=C2)C(C)(C)C#N)NC3=CC4=C(C=C3)N=CN(C4=O)C
Procedure, shortened: as §1

[15] = compound: CC1=C(C=C(C=C1)NC(=O)C2=CC(=CC=C2)N(C)C)NC(=O)C3=CC=C(C=C3)O
Procedure, shortened: as §1

[16] = compound: CC1=CC=C(C=C1)SC2=C3C=C(SC3=CN=C2)C(=O)N
Procedure, shortened: as §1

Measured: log2 fold change

YLPM1 (UniProt P49750)
Chain of UniProt P49750 (P49750 whole entry, looked up): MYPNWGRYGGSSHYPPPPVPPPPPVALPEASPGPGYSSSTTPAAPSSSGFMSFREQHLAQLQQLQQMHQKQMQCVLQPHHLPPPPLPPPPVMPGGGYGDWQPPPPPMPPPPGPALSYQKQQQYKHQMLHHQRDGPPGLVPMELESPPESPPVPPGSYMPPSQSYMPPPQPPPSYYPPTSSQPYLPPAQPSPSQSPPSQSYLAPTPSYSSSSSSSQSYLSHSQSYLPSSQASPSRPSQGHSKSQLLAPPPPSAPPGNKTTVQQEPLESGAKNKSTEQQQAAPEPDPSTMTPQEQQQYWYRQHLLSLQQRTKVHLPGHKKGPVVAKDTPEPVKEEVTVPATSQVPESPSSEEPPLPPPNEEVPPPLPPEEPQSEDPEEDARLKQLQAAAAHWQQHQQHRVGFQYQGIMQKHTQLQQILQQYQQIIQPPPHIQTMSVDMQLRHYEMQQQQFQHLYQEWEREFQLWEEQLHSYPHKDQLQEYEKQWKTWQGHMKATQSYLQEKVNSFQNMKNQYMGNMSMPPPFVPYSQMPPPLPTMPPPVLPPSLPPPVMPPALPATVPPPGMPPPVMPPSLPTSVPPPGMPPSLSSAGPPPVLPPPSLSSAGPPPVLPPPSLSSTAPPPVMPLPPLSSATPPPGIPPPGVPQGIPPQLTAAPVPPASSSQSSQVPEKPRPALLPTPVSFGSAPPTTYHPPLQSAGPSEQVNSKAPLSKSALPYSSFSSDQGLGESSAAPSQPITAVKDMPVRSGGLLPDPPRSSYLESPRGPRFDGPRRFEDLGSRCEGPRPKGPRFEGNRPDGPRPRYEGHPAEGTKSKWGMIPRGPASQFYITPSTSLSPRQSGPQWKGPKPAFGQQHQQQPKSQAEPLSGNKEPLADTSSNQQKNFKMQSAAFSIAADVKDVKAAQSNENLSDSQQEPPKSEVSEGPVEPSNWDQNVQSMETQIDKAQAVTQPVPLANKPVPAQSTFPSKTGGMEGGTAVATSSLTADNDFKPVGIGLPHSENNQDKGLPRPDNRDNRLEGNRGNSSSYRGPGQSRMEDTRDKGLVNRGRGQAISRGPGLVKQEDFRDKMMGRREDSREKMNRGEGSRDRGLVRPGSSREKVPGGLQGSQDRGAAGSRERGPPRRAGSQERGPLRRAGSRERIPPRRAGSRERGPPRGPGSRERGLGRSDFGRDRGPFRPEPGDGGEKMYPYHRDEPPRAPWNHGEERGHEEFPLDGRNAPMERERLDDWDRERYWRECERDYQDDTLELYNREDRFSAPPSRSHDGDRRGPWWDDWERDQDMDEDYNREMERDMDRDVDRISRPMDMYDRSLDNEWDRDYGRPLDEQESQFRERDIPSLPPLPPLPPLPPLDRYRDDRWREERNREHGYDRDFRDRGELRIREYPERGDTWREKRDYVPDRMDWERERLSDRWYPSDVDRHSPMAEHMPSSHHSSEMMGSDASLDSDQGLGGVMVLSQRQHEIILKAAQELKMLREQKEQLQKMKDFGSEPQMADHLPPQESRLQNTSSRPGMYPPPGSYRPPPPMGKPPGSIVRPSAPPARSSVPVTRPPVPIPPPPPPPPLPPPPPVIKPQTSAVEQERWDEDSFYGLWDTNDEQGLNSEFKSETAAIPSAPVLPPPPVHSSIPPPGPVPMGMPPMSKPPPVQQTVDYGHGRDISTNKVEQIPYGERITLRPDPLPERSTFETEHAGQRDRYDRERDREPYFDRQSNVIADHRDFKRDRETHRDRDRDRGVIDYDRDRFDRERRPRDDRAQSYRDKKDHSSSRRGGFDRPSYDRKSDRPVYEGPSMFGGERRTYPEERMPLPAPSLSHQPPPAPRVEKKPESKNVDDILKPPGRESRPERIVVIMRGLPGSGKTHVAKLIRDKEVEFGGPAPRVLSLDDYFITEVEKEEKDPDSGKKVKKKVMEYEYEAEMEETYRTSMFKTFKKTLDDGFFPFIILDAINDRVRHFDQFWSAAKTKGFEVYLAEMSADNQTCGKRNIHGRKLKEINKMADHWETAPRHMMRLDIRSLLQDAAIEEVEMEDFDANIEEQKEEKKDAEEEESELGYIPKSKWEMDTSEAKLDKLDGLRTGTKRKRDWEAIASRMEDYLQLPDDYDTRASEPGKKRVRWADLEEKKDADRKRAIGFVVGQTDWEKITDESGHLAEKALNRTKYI
active: [12] 0.301
inactive: erlotinib 0.026 | [1] -0.04 | [2] 0.035 | [3] -0.043 | [4] -0.018 | [5] -0.004 | [6] 0.022 | [7] 0.044 | [8] 0.019 | IRAK-1-4 Inhibitor I 0.027 | ibrutinib 0.028 | [9] -0.044 | ralimetinib -0.002 | [10] 0.022 | [11] -0.006 | [13] -0.031 | [14] -0.017 | [15] 0 | [16] -0.046

ZFPM1 (UniProt Q8IX07)
inactive: erlotinib 0.015 | [1] 0.039 | [2] 0.047 | [3] -0.041 | [4] 0.005 | [5] -0.01 | [6] 0.021 | [7] 0.031 | [8] -0.01 | IRAK-1-4 Inhibitor I 0.077 | ibrutinib 0.004 | [9] -0.034 | ralimetinib 0.013 | [10] -0.067 | [11] 0.02 | [12] 0.01 | [13] 0.003 | [14] 0.033 | [15] 0 | [16] -0.026

VRK2 (UniProt Q86Y07)
inactive: erlotinib 0.04 | [1] 0.039 | [2] 0.113 | [3] -0.058 | [4] -0.056 | [5] 0 | [6] 0.064 | [7] 0.064 | [8] 0.196 | IRAK-1-4 Inhibitor I 0.049 | ibrutinib 0.049 | [9] 0.106 | ralimetinib 0.155 | [10] -0.041 | [11] -0.037 | [12] -0.036 | [13] -0.026 | [14] -0.021 | [15] 0.023 | [16] 0.149

WDR41 (UniProt Q9HAD4)
inactive: erlotinib -0.071 | [1] -0.044 | [2] -0.021 | [3] 0.015 | [4] -0.027 | [5] -0.113 | [6] 0.031 | [7] -0.091 | [8] 0.049 | IRAK-1-4 Inhibitor I 0.029 | ibrutinib -0.163 | [9] -0.004 | ralimetinib 0.017 | [10] 0.088 | [11] -0.015 | [12] 0.03 | [13] -0.054 | [14] 0.164 | [15] -0.049 | [16] 0.015

VPS37B (UniProt Q9H9H4)
Chain of UniProt Q9H9H4 (Q9H9H4 whole entry, looked up): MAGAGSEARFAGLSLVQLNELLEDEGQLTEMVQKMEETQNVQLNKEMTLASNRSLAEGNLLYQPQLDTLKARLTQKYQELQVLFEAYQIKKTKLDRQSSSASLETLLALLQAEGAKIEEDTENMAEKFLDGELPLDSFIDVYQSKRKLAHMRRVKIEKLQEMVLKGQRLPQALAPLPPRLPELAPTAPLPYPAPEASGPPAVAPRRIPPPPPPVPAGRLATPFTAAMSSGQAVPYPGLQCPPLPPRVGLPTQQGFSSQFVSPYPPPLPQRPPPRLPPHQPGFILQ
inactive: erlotinib -0.046 | [1] 0.078 | [2] 0.059 | [3] 0.002 | [4] -0.011 | [5] 0.031 | [6] 0 | [7] 0.043 | [8] 0.098 | IRAK-1-4 Inhibitor I -0.012 | ibrutinib 0.024 | [9] 0.014 | ralimetinib -0.055 | [10] 0.009 | [11] -0.028 | [12] 0 | [13] -0.008 | [14] 0.019 | [15] 0.012 | [16] 0.028

YTHDC2 (UniProt Q9H6S0)
inactive: erlotinib -0.008 | [1] 0.065 | [2] 0.012 | [3] 0.027 | [4] 0.02 | [5] -0.001 | [6] 0.074 | [7] -0.019 | [8] 0.029 | IRAK-1-4 Inhibitor I 0.002 | ibrutinib 0.003 | [9] 0.009 | ralimetinib 0.061 | [10] 0.021 | [11] 0.013 | [12] 0.003 | [13] -0.023 | [14] -0.003 | [15] 0.019 | [16] -0.018

ZFYVE19 (UniProt Q96K21)
inactive: erlotinib -0.017 | [1] -0.056 | [2] 0.016 | [3] -0.024 | [4] -0.026 | [5] 0.055 | [6] 0.007 | [7] -0.031 | [8] 0.012 | IRAK-1-4 Inhibitor I -0.027 | ibrutinib -0.051 | [9] -0.031 | ralimetinib -0.004 | [10] 0.009 | [11] -0.015 | [12] -0.028 | [13] -0.067 | [14] -0.037 | [15] -0.013 | [16] -0.042

ZNF217 (UniProt O75362)
inactive: erlotinib -0.014 | [1] -0.043 | [2] 0.06 | [3] -0.132 | [4] -0.004 | [5] 0.027 | [6] -0.162 | [7] -0.014 | [8] 0.028 | IRAK-1-4 Inhibitor I 0.007 | ibrutinib -0.033 | [9] 0.053 | ralimetinib 0.017 | [10] -0.014 | [11] -0.061 | [12] -0.005 | [13] -0.022 | [14] 0.002 | [15] 0.025 | [16] -0.031

VPS28 (UniProt Q9UK41)
inactive: erlotinib 0.707 | [1] -0.039 | [2] 0.004 | [3] -0.005 | [4] 0.041 | [5] 0.028 | [6] -0.036 | [7] -0.006 | [8] -0.018 | IRAK-1-4 Inhibitor I -0.036 | ibrutinib 0.109 | [9] -0.02 | ralimetinib 0.009 | [10] 0.046 | [11] -0.004 | [12] -0.005 | [13] 0.019 | [14] -0.092 | [15] 0.028 | [16] 0.019

UPF3B (UniProt Q9BZI7)
inactive: erlotinib -0.026 | [1] -0.109 | [2] 0.042 | [3] 0.02 | [4] -0.005 | [5] 0.017 | [6] -0.014 | [7] -0.018 | [8] -0.008 | IRAK-1-4 Inhibitor I 0.008 | ibrutinib -0.011 | [9] 0.024 | ralimetinib 0.007 | [10] -0.006 | [11] -0.021 | [12] 0.018 | [13] -0.04 | [14] 0.008 | [15] -0.001 | [16] -0.003

VPS41 (UniProt P49754)
inactive: erlotinib 0.032 | [1] 0.073 | [2] -0.029 | [3] 0.062 | [4] -0.003 | [5] 0.036 | [6] -0.033 | [7] -0.025 | [8] 0.049 | IRAK-1-4 Inhibitor I -0.008 | ibrutinib -0.019 | [9] 0.007 | ralimetinib 0.015 | [10] 0.016 | [11] 0.003 | [12] 0.024 | [13] 0.014 | [14] 0.005 | [15] 0.047 | [16] 0.013

UNC45A (UniProt Q9H3U1)
inactive: erlotinib 0.016 | [1] 0.014 | [2] -0.039 | [3] -0.006 | [4] 0.001 | [5] -0.024 | [6] -0.037 | [7] -0.015 | [8] -0.002 | IRAK-1-4 Inhibitor I -0.001 | ibrutinib 0.002 | [9] -0.008 | ralimetinib 0.03 | [10] -0.012 | [11] -0.009 | [12] -0.007 | [13] 0.002 | [14] 0.004 | [15] 0.002 | [16] -0.007

ZMYND8 isoform 19 (UniProt Q9ULU4)
Chain of UniProt Q9ULU4 (Q9ULU4 whole entry, looked up): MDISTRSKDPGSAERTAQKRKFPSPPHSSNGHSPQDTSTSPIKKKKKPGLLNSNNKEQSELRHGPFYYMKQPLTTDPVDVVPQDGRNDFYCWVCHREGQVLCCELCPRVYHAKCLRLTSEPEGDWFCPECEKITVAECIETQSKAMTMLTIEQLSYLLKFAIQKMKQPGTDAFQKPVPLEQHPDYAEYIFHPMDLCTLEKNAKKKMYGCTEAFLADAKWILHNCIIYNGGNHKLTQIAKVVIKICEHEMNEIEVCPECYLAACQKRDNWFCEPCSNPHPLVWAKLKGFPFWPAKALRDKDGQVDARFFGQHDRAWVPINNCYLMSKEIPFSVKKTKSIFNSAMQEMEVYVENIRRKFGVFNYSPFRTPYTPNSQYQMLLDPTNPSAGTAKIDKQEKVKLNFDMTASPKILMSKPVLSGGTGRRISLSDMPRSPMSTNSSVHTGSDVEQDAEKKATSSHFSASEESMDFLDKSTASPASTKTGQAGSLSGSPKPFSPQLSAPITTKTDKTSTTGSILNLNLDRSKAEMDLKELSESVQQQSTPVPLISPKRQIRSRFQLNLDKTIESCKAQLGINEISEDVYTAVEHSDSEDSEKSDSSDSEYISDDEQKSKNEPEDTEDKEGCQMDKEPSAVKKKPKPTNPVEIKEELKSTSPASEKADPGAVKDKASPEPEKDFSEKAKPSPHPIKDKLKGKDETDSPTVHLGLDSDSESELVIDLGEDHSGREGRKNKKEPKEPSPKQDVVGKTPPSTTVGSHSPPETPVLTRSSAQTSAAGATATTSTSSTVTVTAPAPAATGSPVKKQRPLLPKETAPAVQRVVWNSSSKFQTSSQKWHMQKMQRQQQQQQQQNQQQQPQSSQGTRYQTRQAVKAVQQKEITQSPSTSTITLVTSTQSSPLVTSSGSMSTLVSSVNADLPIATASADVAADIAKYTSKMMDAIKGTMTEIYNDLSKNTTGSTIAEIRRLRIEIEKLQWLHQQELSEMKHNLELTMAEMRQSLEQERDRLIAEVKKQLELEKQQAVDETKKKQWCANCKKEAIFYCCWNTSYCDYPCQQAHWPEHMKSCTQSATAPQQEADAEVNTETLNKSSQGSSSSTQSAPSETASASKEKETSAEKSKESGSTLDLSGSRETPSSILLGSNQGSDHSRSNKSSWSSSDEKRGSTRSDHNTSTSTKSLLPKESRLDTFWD
inactive: erlotinib -0.012 | [1] -0.058 | [2] 0.023 | [3] 0.011 | [4] -0.037 | [5] 0.024 | [6] -0.077 | [7] -0.021 | [8] 0.018 | IRAK-1-4 Inhibitor I -0.025 | ibrutinib 0.111 | [9] -0.02 | ralimetinib 0.047 | [10] 0.007 | [11] 0.002 | [12] 0.007 | [13] 0.027 | [14] 0.02 | [15] 0.011 | [16] 0.037

WDHD1 (UniProt O75717)
Chain of UniProt O75717 (O75717 whole entry, looked up): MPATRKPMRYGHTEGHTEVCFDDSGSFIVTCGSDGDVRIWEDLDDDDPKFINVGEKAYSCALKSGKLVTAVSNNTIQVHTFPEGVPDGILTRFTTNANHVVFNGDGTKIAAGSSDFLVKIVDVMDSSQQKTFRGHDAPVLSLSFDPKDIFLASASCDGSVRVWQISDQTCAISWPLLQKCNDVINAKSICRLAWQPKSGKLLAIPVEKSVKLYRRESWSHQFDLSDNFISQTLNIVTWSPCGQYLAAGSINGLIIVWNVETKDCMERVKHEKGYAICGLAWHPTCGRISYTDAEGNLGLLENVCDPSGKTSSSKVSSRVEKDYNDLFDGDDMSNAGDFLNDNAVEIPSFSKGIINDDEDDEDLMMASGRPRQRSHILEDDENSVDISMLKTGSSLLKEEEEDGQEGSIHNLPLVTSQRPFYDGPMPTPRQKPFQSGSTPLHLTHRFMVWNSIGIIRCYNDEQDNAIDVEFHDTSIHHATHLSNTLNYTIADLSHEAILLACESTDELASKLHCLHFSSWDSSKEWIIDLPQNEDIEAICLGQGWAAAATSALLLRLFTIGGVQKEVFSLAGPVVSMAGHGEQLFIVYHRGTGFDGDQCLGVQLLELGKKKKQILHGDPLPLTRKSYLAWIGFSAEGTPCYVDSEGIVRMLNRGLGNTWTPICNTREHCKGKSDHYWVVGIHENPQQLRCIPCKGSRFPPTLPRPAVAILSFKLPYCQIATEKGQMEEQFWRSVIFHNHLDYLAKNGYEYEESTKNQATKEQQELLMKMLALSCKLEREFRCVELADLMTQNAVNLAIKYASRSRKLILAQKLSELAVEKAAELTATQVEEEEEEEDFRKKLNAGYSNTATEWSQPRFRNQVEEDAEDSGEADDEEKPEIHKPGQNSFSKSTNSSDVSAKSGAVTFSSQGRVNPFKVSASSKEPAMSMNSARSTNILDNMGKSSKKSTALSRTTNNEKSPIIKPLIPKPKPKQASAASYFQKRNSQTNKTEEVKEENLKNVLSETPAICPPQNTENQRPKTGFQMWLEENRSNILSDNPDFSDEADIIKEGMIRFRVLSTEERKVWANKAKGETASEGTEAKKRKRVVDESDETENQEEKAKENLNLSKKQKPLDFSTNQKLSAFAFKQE
inactive: erlotinib 0.013 | [1] 0.025 | [2] -0.004 | [3] 0.019 | [4] 0.002 | [5] 0.006 | [6] -0.005 | [7] 0 | [8] 0.025 | IRAK-1-4 Inhibitor I -0.017 | ibrutinib 0.024 | [9] -0.002 | ralimetinib 0.005 | [10] -0.01 | [11] -0.027 | [12] 0.007 | [13] -0.002 | [14] -0.002 | [15] 0.016 | [16] -0.005

VPS35L (UniProt Q7Z3J2)
inactive: erlotinib 0.005 | [1] -0.016 | [2] -0.028 | [3] -0.001 | [4] 0.002 | [5] 0.006 | [6] -0.038 | [7] -0.028 | [8] 0.006 | IRAK-1-4 Inhibitor I 0.04 | ibrutinib 0.011 | [9] 0.023 | ralimetinib -0.003 | [10] -0.032 | [11] 0.003 | [12] 0.007 | [13] 0.018 | [14] -0.021 | [15] 0.009 | [16] -0.005

YWHAQ (UniProt P27348)
Chain of UniProt P27348 (P27348 whole entry, looked up): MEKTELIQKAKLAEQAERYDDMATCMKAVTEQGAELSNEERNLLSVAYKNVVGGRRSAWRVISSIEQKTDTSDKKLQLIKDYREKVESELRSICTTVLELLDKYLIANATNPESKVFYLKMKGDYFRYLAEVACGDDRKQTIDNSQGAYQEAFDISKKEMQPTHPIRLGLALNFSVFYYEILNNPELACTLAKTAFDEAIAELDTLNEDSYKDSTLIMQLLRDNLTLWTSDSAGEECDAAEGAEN
inactive: erlotinib 0.026 | [1] 0.046 | [2] 0.016 | [3] 0.012 | [4] 0.017 | [5] 0.014 | [6] 0.021 | [7] -0.006 | [8] 0.022 | IRAK-1-4 Inhibitor I 0.013 | ibrutinib -0.011 | [9] -0.001 | ralimetinib -0.007 | [10] 0.028 | [11] 0 | [12] -0.054 | [13] 0.007 | [14] -0.001 | [15] 0.01 | [16] 0.01
